tim23-1 inh: growth inhibitors of tim23-1 mutant yeast, primary screen, luminescence, uHTS. inhibition, % at 20 µM. 1.3% of 330,000 active. S. cerevisiae tim23-1 growth, BacTiter-Glo luminescence, 24 h;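 active = growth inhibition of the mutant yeast at or above 50%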;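 also: temperature-sensitive mutant grown at 25 °C; plate controls were DMSO-treated mutant yeast for no effect and medium wells lacking yeast for full effect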
TIM10 inh: growth inhibitors of isogenic TIM10 control yeast, primary screen, counter-screen for tim10-1 yeast inhibitor project, luminescence, uHTS. S. cerevisiae TIM10 strain growth, BacTiter-Glo luminescence, 24 h. inhibition, % at 10 µM. 1.4% of 330,000 active;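 active = inhibition of 40% or more at the single tested concentration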;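 also: wild-type TIM10 isogenic control strain grown at permissive 25 °C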
NALP1 inh: NALP1 inflammasome inhibitors in reconstituted yeast, colorimetric, S. cerevisiae, triplicate retest. S. cerevisiae NALP1/ASC/caspase-1 growth, X-gal OD620, 72 h. inhibition, % at 10 µM. 0.61% of 280,000 active; in the data active = inhibition mostly above about 24%, no sharp cut-off; inactive = mostly below about 32%
PfHsp90 yeast 2: growth inhibition of PfHsp90-expressing yeast, primary screen, antimalarial PfHsp90 inhibitor project, S. cerevisiae, BacTiter-Glo luminescence, single point, set 2. inhibition, % at 9.4 µM. BacTiter-Glo ATP, 48 h; yeast lacking PDR1 and PDR3 efflux regulators. AID 504621, 2011. 0.32% of 310,000 active;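 active = every replicate shows inhibition above about 80%, whatever the replicate mean, limit read from the data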;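 also: 0% = DMSO neutral controls and 100% = 20 µM radicicol positive controls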
SKKanGAS inh: S. pyogenes SKKanGAS growth inhibitors in kanamycin, primary screen, streptokinase expression inhibitor project, SKKanGAS strain, BacTiter-Glo luminescence; 6 h; inhibition, % at 7.5 µM; 1.3% of 300,000 active; AID 1662, 2009;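 active = mean replicate score, as percent of positive control median, at least 50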;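 also: strain carries kanamycin resistance gene driven by streptokinase promoter and grows in 40 µg/ml kanamycin; loss of luminescence reflects streptokinase promoter inhibition or plain growth inhibition; 0% = median of DMSO wells and 100% = positive control at its reference dose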
tim10-1 inh: growth inhibitors of tim10-1 mutant yeast, primary screen, luminescence, uHTS; S. cerevisiae tim10-1 ts strain growth, BacTiter-Glo, 24 h; inhibition, % at 20 µM; 2.2% of 330,000 active; AID 463190, 2010;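 active = inhibition of at least 40%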;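 also: mutant grown at 25 °C; 0% = DMSO wells with yeast and 100% = wells holding no yeast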
tim10-1 confirm: growth inhibitors of tim10-1 mutant yeast, confirmation, single concentration, luminescence, S. cerevisiae. shares compounds with tim10-1 inh. S. cerevisiae tim10-1 ts strain growth, BacTiter-Glo, 24 h. inhibition, % at 20 µM. 56% of 7,400 active. AID 463213, 2010;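 active = inhibition of yeast growth at or above a set limit in either of two repeat tests at 20 µM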;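 also: tim10-1 mutant grown at permissive 25 °C to find synthetic lethal compounds; 0% = DMSO yeast wells and 100% = medium wells without yeast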
TIM10 conf: growth inhibitors of wild-type TIM10 yeast, confirmation, counter-screen for tim10-1 synthetic lethality project, single concentration, luminescence, S. cerevisiae; shares compounds with TIM10 inh; S. cerevisiae tim10 strain growth, BacTiter-Glo luminescence, 24 h; inhibition, % at 10 µM; 63% of 4,600 active; AID 463215, 2010;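 active = inhibition of yeast growth at or above a set limit in either of two replicates at 10 µM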;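 also: this counterscreen used the strain with wild-type TIM10; 0% = yeast with DMSO and 100% = medium wells lacking yeast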
An asterisk follows results filed as active; u = inconclusive; x = no result given. Only some compounds are listed: those with a hit (about 4.8% of all), similar ones and a draw of the others.

SMILES | tim23-1 inh | TIM10 inh | NALP1 inh | PfHsp90 yeast 2 | SKKanGAS inh | tim10-1 inh | tim10-1 confirm | TIM10 conf
CC(C)OC(=O)CN1C(=O)S/C(=C/c2ccc(N3CCCCC3)o2)C1=O | 43.7 | 45.7* | -1.8 | u | 3.8 | 46.1* | 72.0* | 83.1*
C/C(=N\NC(=S)NCc1ccccc1)c1ccc2c(c1)OCCO2 | 48.7 | 46.4* | 7.3 | 7.9 | -1.7 | 43.2* | 48.8* | 39.3*
CCN(CC)Cc1cc2[nH]c3c4ccc(Cl)cc4ncc3c2cc1OC | 33.9 | 68.0* | -0.5 | -24.6 | -2.2 | 57.1* | 50.0* | 35.0*
COc1ccc(OCC(=O)Nc2nc3c(s2)CCCC3)cc1 | 9.3 | -2.2 | -5.4 | 13.0 | 5.0 | 1.0 | x | x
Cc1sc(NC(=O)c2ccco2)c(C(Nc2ccccn2)c2ccccc2)c1C (stereo not given) | 32.7 | 24.9 | 38.7 | -13.6 | -15.5 | 40.0 | 24.9 | x
NC(=O)c1ccsc1NC(=O)c1ccc2c(c1)CCCC2 | 49.8 | 56.0* | 33.8 | 9.2 | 6.6 | 46.0* | 19.9 | 37.0*
Cc1cc(C)nc(SCc2nnc(SCC(=O)Nc3ccc(C)c(C)c3)o2)n1 | 17.2 | 1.5 | 26.8 | -17.3 | -2.3 | 24.3 | x | x
Cc1ccccc1OCC(=O)Nc1ccc(Cc2ccncc2)cc1 | 36.0 | 40.5* | 21.7 | -1.2 | -21.4 | 42.0* | 40.4* | 20.4
CCn1c(C(C)NC(=O)c2ccccc2C)n[nH]c1=S (stereo not given) | 9.6 | -4.4 | 11.7 | 11.2 | 2.7 | 11.3 | x | x
Cc1cc(C)cc(N2C(=O)CC(Sc3ncn[nH]3)C2=O)c1 (stereo not given) | 42.6 | 41.2* | 57.5* | -25.9 | 0.2 | 44.9* | 34.8* | 32.3*
CC(=O)c1ccc(-c2ccccc2[C@H]2[C@H]3C=CC[C@@H](C)[C@@H]3C(=O)N2Cc2ccccc2)cc1 | 38.2 | 42.9* | -0.2 | x | 23.8 | 45.0* | 30.3* | 28.4
O=[N+]([O-])c1cccc2c(N3CCOCC3)ccnc12 | 5.6 | 7.1 | -6.6 | 10.0 | 19.0 | 2.7 | x | x
COc1cccc(C(Nc2ccccn2)c2c(NC(=O)c3ccco3)sc(C)c2C)c1 (stereo not given) | 14.4 | 22.5 | 14.3 | 24.7 | 4.7 | 29.6 | x | x
O=C1c2ccccc2NC2(CCCC2)N1NS(=O)(=O)c1ccccc1 | 2.2 | 6.8 | -3.8 | -5.9 | 1.2 | 17.1 | x | x
O=C(N/N=C\C=C\c1ccco1)C1COc2ccccc2O1 (stereo not given) | 9.6 | 8.8 | x | 10.7 | 4.4 | -1.5 | x | x
O=C(NCc1ccncc1)C(=O)NCC(c1ccco1)N1CCN(c2ccccc2F)CC1 (stereo not given) | 9.1 | -10.3 | 31.2 | 16.4 | -11.4 | 21.4 | x | x
CCOc1ccc(Nc2cc(C)nc(-n3nc(C)cc3C)n2)cc1 | 18.0 | 42.2* | 7.0 | -1.1 | 87.1* | 44.3* | 0.8 | 7.4
N#Cc1nc(-c2cccs2)oc1NCCc1ccccc1 | 36.3 | 64.8* | 7.1 | x | 6.0 | 57.0* | 38.1* | 67.8*
Oc1ccc(Cl)cc1-c1cc(-c2cccc(Br)c2)n[nH]1 | 49.2 | 53.1* | 9.7 | -34.6 | 53.7* | 48.3* | 37.2* | 49.0*
O=C(CC1SC(=Nc2ccccc2)N(CCc2ccccn2)C1=O)Nc1ccc(F)cc1 (stereo not given) | 12.9 | 24.2 | 20.8 | 7.6 | 1.4 | 15.6 | x | x
Cc1nc(N2CCC(C)CC2)c2oc3ccccc3c2n1 | 45.9 | 45.6* | 6.6 | -6.3 | 12.9 | 48.9* | 27.4 | 46.8*
COCCNC(=O)CN(Cc1ccc(Cl)cc1)S(C)(=O)=O | 1.3 | -14.3 | 33.3 | 7.2 | -6.6 | -4.8 | x | x
O=C(c1ccc([N+](=O)[O-])s1)N1CCc2ccccc21 | -0.2 | 18.7 | 1.5 | -4.9 | 7.3 | 11.9 | x | x
COC(=O)Cc1c(O)ccn(Cc2ccc3c(c2)OCO3)c1=O | -3.5 | -12.8 | 19.6 | 11.7 | -1.1 | -0.8 | x | x
COc1ccccc1N1CCN(C(=O)/C=C/c2c(Cl)nc3ccccn23)CC1 | 43.6 | 42.2* | 24.2 | -10.2 | 68.6* | 58.7* | 50.8* | 35.9*
SMILES | tim23-1 inh | TIM10 inh | NALP1 inh | PfHsp90 yeast 2 | SKKanGAS inh | tim10-1 inh | tim10-1 confirm | TIM10 conf
C=CCn1c(SCc2cc(=O)n3ccsc3n2)nc2scc(C3CC3)c2c1=O | 31.1 | 13.3 | 17.2 | 44.0 | 8.8 | 39.0 | x | x
Cc1c(C(=O)O)oc2c1ccc1ccccc12 | 7.0 | -5.6 | 23.7 | -31.7 | -0.9 | 1.7 | x | x
CC(C)=CCC/C(C)=C/CNC(=O)C[C@H]1C[C@H](C(=O)N2CCCCC2)[C@@]2(CCc3ccccc3)c3[nH]c4cc(-c5ccco5)ccc4c3CCN2C1=O | 33.0 | -6.7 | x | -15.2 | x | 15.1 | x | x
O=C(c1ccc2c3n(nc2c1)-c1ccccc1CO3)N1CCOCC1 | 49.0 | 41.4* | 0.7 | 29.3 | 37.1 | 48.4* | 51.3* | 31.3*
FC(F)(F)c1ccccc1NC(=S)N1CCN(c2ncccn2)CC1 | 13.1 | -9.0 | 16.0 | -1.2 | -2.7 | 22.1 | x | x
CCOC(=O)NN=C1c2ccccc2-c2ccccc21 | 34.7 | 10.8 | 5.5 | -39.0 | -12.7 | 18.6 | x | x
CN(C)c1cccc(C(=O)Nc2cccc(S(=O)(=O)NC3=NCCC3)c2)c1 | -1.7 | 6.2 | 2.4 | 5.8 | 23.8 | -13.1 | x | x
COc1ccc(CN=C2NN=C(c3ccccc3)CS2)cc1 | 21.3 | 5.7 | -10.3 | -32.8 | 10.6 | 1.9 | x | x
O=[N+]([O-])c1cc(S(=O)(=O)C(F)(F)F)ccc1Sc1nc2ccccc2s1 | 34.2 | 54.7* | 7.6 | 108.5* | 89.3* | 45.2* | 73.8* | 75.2*
COC(=O)C1(Cc2cc(-c3ccc(Cl)cc3)no2)CCN(C(=O)OC(C)(C)C)CC1 | 28.0 | 44.1* | 6.8 | 26.8 | 21.8 | 53.8* | 45.0* | 39.7*
CC(C)Cn1c(=S)[nH]c2cc(Cl)ccc21 | 48.7 | 50.0* | 1.4 | -7.0 | -1.9 | 42.8* | 17.9 | 25.9
Cc1ccc(/C=C/C(=O)Nn2cnnc2)cc1 | 44.7 | 41.7* | 7.1 | 15.8 | 2.2 | 55.7* | 27.0 | 38.8*
Cc1ccc(F)c([C@H]2[C@H]3C=CC[C@@H](C)[C@@H]3C(=O)N2Cc2ccccc2)c1 | 48.3 | 45.0* | -5.7 | -32.4 | 35.1 | 49.7* | 28.3 | 35.5*
Cc1ccc(C)c(Nc2cc(C)nc(-c3ccccc3O)n2)c1 | 49.6 | 38.9 | 5.5 | 6.6 | 8.2 | 26.2 | x | x
COc1ccccc1NS(=O)(=O)c1ccc2oc(=O)ccc2c1 | 30.0 | 46.5* | 24.9 | -43.3 | 0.4 | 42.8* | 20.7 | 44.4*

Screening data as filed in PubChem BioAssay.
